The text below walks through data of PubChem BioAssay AID1209 (Sanford-Burnham Center for Chemical Genomics, 2008).

The structures appear in SMILES notation. About 810 (0.43%) of roughly 190,000 compounds were called active. This is one part of a sample in which actives are shown more often than they occur. Values without a mark were called inactive. No stated cut-off is given here; in the data, active means inhibition above about 50%; inactive means the rest.

The assay deals with Mannose-6-phosphate isomerase (Homo sapiens) (UniProt P34949). The assay is described as follows: MPI enzyme activity inhibition – biochemical, fluorescence intensity, coupled assay, primary screen (AID 1209).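 Further: plate controls were DMSO vehicle for no effect and wells lacking substrate for full effect.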 As to conditions: purified PMI enzyme, at 20 µM, hits give high values.
Mannose-6-phosphate isomerase (Homo sapiens), sequence (P34949 whole entry, looked up): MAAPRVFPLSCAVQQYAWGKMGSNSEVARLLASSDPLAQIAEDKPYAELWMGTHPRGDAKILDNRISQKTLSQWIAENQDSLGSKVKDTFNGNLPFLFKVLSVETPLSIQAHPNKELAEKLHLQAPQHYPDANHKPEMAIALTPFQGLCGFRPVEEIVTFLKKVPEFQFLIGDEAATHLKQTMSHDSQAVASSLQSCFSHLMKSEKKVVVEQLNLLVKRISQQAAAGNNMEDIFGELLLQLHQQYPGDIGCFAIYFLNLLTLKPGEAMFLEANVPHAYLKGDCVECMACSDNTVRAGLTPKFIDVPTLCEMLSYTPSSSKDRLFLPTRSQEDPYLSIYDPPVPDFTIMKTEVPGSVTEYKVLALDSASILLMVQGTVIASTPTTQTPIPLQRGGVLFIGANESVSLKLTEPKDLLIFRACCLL
Turning to `CCN(CC)c1ccc2c(C)c(Cl)c(=O)oc2c1`, the inhibition is -1.5%.

For the compound `COc1ccc(C(=O)C2CCCN(C(=O)c3ccccc3C(C)=O)C2)cc1F` (configuration not stated), the inhibition is -0.2%. Under `Oc1ccc2ccccc2c1/C=N/n1cnnc1` stands 15.7%.

In the case of `CCN(CC)CCOC(=O)c1c(C)oc2ccc(OC)cc12`, the inhibition is -3.8%.

Consider `O=C(CCc1nnc(COc2ccccc2)o1)NCc1ccc(Cl)s1`, for which the inhibition is 5.4%.

For `CC(C)(C)C1=CC(=Nc2ccccc2N)C=C(C(C)(C)C)C1=O`, the inhibition is -7.3%.

Consider `COc1ccc(NC(=O)CSc2nnc(Cn3cnc4ccccc43)o2)cc1`, for which the inhibition was 4.8%.

Turning to `CCc1ccccc1NC1c2ccccc2C(=O)N1c1cc(C)ccn1` (configuration not stated), the inhibition is -2.8%. On to `Cc1cc(C(=O)O)c(S(C)(=O)=O)s1`, for which the inhibition is -0.9%. With `COc1cc(-c2nnc(SCc3cc(=O)oc4cc(O)c(O)cc34)o2)cc(OC)c1OC`, the inhibition was 60.1% (active). With `Cc1nn(-c2ccccc2)c(N)c1Sc1cccc([N+](=O)[O-])c1`, the inhibition is 5.2%. As for `Cc1ccc2nc(-c3cccnc3SCC(=O)N3c4ccccc4CC3C)[nH]c2c1` (configuration not stated), the inhibition was 9.6%. Under `CC(=O)Nc1ccc(Nc2cc(N3CCOCC3)c3nonc3c2[N+](=O)[O-])cc1` stands -2.7%. With `COc1cc(C(=O)NNC(=O)c2ccc(NC(C)=O)cc2)cc(OC)c1OC`, the inhibition was -4.2%. Regarding `Cn1c(NC(=O)Cc2cccc3ccccc23)cc(=O)n(C)c1=O`, the inhibition was 7.2%. Take `CCN1C(=O)N(C)C2(c3ccccc3)N(C)C(=O)N(C)C12c1ccccc1` (configuration not stated): the inhibition was 13.6%. For `CCOc1ccc(CCNC(=O)c2ccc(N3CCCC3=O)cc2)cc1OCC`, the inhibition was 1.3%.

For the compound `Cc1sc(NC(=S)NC(=O)c2ccco2)c(C(N)=O)c1C`, the inhibition was 50.4% (active).

For the compound `C[C@@H]1O[C@@H](Oc2c(-c3cc(O)c(O)c(O)c3)oc3cc(O)cc(O)c3c2=O)[C@H](O)[C@H](O)[C@H]1O`, the inhibition is 65.7% (active). Turning to `CCOc1ccc(/C=N/n2cnnc2)cc1`, the inhibition is 84.4% (active). Next, `CCN=c1scc(-c2cccs2)n1/N=C/c1cc(OC)ccc1O`: -5%. Take `NC(=S)Nc1cccc2cc3ccccc3cc12`: the inhibition is -8.8%. Take `CC1CCN(C(=O)CCc2nnc(-c3ccccc3)o2)CC1`: the inhibition was 1.6%. Next, `CCN1C(=O)c2cccc3c(N)ccc1c23`: 64.7% (active). For the compound `O=C1Nc2ccccc2C12OCCO2`, the inhibition was -6.7%. Turning to `CC1=C(C)C(=O)C(CCCCC#CCCCC#CCO)=C(C)C1=O`, the inhibition is -13.9%. With `C=CCOC(=O)C1=C[C@H](c2ccc(Br)cc2)[C@@H](CCCO)[C@H](OCC)O1`, the inhibition was 17.5%. With `Nc1nc2c(s1)COc1ccccc1-2`, the inhibition was 12.7%.

For the compound `Cc1ccc(-c2nnc(-c3ccc(NC(=O)c4ccco4)cc3)o2)cc1`, the inhibition was 75.9% (active).

As to `COc1cc(CNc2ccc(N3CCN(C(C)=O)CC3)cc2)ccc1OCc1ccccc1`, the inhibition was 20%. Take `CCN(CC)c1cc(NCCO)c([N+](=O)[O-])c2nonc12`: the inhibition was 37.9%. As for `O=C(Nc1nc(-c2ccncc2)cs1)C1COc2ccccc2O1` (configuration not stated), the inhibition is 61.7% (active). Take `O=C1CN(C(=O)CSc2nc(-c3ccccc3)cs2)c2ccccc2N1`: the inhibition is -3.1%. Next, `CCOC(=O)N1CCN(S(=O)(=O)c2cc(C)c(C)cc2C)CC1`: -3.8%; `Cc1cc(C)c2cc(CNC3CCCC3)c(Cl)nc2c1`: 8.6%.

Turning to `CCOC(=O)N1CCN(S(=O)(=O)c2cccc3cccnc23)CC1`, the inhibition is -9.6%. Under `Nc1c(C(=O)N2CCCC2)sc2nc3c(cc12)CCCCCC3` stands 95% (active); under `COCCNC(=S)Nc1cc(S(=O)(=O)N2CCOCC2)ccc1N1CCCCC1`, 63.1% (active); under `CCOC(=O)N1CCN(C(=O)CSc2ccc(-c3ccc(OC)cc3)nn2)CC1`, -0.8%. As for `O=C(CCCN1C(=O)/C(=C/c2ccccc2)SC1=S)Nc1cccc(O)c1`, the inhibition was 13%. `CC(CSc1nnnn1-c1ccccc1)Cn1c(N2CCCC2)nc2c1c(=O)[nH]c(=O)n2C` (configuration not stated): the inhibition is 1.7%. As for `CC(=O)Nc1ccc(/C=N/Nc2nc3ccccc3[nH]2)cc1`, the inhibition is 20.8%.

With `Cc1ccc(NCc2ccc(O)c3ncccc23)cc1`, the inhibition is 50.8% (active).

Regarding `O=C1c2ccccc2C(=O)N1CCCCN(C(=O)c1cc2ccccc2oc1=O)c1ccc(F)cc1F`, the inhibition was 11.5%. Consider `CC(C(=O)Nc1ncccn1)(c1ccccc1)c1ccccc1`, for which the inhibition is 0.1%. Turning to `COc1ccc(/C=N/NC(=S)SC)cc1OC`, the inhibition is 12.8%. With `COC(=O)C(C(C)=O)C1=C/C(=N\S(=O)(=O)c2ccc(C)cc2)c2ccccc2C1=O` (configuration not stated), the inhibition was 22.1%. Regarding `O=C(CCNc1ccc(Cc2ccncc2)cc1)c1ccc([N+](=O)[O-])cc1`, the inhibition is 64.4% (active). Next, `CCCNC(=O)c1ccccc1NC(=O)c1ccccc1SC`: 0.3%. In the case of `CC(=O)c1cc(NC(=O)c2ccc([N+](=O)[O-])cc2)c(=O)oc1C`, the inhibition is -41%. On to `Cc1nc(NC(=O)c2ccccc2)sc1-c1csc(Nc2ccc(F)cc2)n1`, for which the inhibition is 45%. Turning to `O=C(NCc1ccco1)c1cnn2c1NC(c1ccc(Br)cc1)CC2C(F)(F)F` (configuration not stated), the inhibition was 27%.

Consider `CCOC(=O)c1cc(C(C)=O)c(=O)[nH]c1C`, for which the inhibition is 2.7%. Consider `CC(C)(C)C1CCc2c(C(=O)NNC(=O)CCCC(=O)O)csc2C1` (configuration not stated), for which the inhibition is -6.1%.

For `O=C(Nc1cc2c(oc1=O)CCCC2=O)c1cccc(Cl)c1`, the inhibition was -17.4%.

On to `CC(=O)c1cnc(-c2ccccc2Cl)s1`, for which the inhibition is 0.5%. Next, `O=C(COC(=O)c1ccccc1NC(=O)C1CC1)c1ccc2c(c1)OCCO2`: 20.7%; `CCC(C)C(=O)N1c2ccccc2C(=C2SC(C(=O)OC)=C(C(=O)OC)S2)C(=S)C1(C)C` (configuration not stated): 63.8% (active); `CCOc1cc(C2CC(=O)NC(SCC)=C2C#N)ccc1O` (configuration not stated): 9.3%. Turning to `CC(C)(C)NC(=O)NC(=O)Cn1ccsc1=N`, the inhibition was 5.2%. Consider `CCN=c1scc(C)n1/N=C/c1cc(Br)c(O)c(Br)c1`, for which the inhibition was -24.9%. On to `Cc1ccc(-n2nnnc2SCC(=O)N2CCc3ccccc3C2)cc1`, for which the inhibition was -23.5%.

Usually inhibition stands for the relative decrease from the control value, in per cent.
